This is a sample that favours compounds with a hit; in the whole collection about 9.2% have one here.
Rab9 prom act: Rab9 promoter activation; Huh7 Rab9 promoter-luciferase reporter, luminescence, 24 h; Potency, µM (highest dose often 9.22 µM), for inactives: at the highest dose activation, negative = inhibition, usual class: activators; actives 2.8% (n = 320,000); further: % of control where 0% means no effect; nearly all actives have a fitted effect of over 60% in size
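Using Huh7 cells stably transfected with Rab9 promoter–luciferase, compounds were incubated 24 h at 37 °C, 5% CO2; luciferase luminescence was read 10 min after reagent addition.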
FLuc modulator: firefly luciferase modulation, counter-screen for miR-21 project | Potency, µM (series often up to 57.5 µM), for inactives: at the top dose activity change, negative = inhibition, actives largely listed as inhibitors | actives 6.9% (n = 360,000) | purified FLuc, Km substrates, luminescence inhibition;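 further: plate controls were vehicle for no effect and reference inhibitor for full effect; nearly all actives have a fitted effect of over 55% in size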
Target sequence (P08659 whole entry, looked up): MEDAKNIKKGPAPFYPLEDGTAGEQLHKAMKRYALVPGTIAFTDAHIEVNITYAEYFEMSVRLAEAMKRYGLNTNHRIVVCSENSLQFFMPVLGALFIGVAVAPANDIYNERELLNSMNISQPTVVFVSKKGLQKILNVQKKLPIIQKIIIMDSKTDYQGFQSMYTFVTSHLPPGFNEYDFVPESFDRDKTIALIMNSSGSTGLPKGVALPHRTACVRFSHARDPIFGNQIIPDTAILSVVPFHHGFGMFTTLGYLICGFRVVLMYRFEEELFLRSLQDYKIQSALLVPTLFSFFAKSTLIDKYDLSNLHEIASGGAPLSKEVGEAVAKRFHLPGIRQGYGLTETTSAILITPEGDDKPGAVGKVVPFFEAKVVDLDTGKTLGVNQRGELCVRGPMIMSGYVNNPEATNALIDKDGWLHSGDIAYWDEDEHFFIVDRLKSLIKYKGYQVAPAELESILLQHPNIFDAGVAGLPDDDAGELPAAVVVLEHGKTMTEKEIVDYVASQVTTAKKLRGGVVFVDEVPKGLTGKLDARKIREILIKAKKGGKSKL
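Biochemical qHTS of compounds, final roughly 60 µM downward over six points, against 10 nM purified firefly luciferase using Km concentrations of substrates (10 uM D-luciferin, 10 uM ATP) in Tris acetate pH 7.5 buffer; luminescence output.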
ELG1 repair inh: inhibitors of ELG1-dependent DNA repair in HEK293T cells; HEK293T ELG1-luciferase reporter, luminescence, 16 h; DNA damage induced by 5-fluorouridine; Potency, µM (series often up to 46.1 µM), without a hit: at the top dose activity change, negative = inhibition, usual class: inhibitors; actives 2.3% (n = 330,000); further: on the % scale 0 is the no-effect control and ±100 the full control effect; nearly all actives have a fitted effect of over 55% in size
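5-Fluorouridine DNA damage + compound/DMSO, 2,000 cells/well, 16 h, 37 °C/5% CO2. ONE-Glo, 30 min RT, luminescence. Readout = decrease in reporter signal.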
NPC1 prom act: activators of NPC1 promoter; Huh7 NPC1 promoter luciferase reporter, 24 h; Potency, µM (highest dose often 9.22 µM), without a hit: top-dose activation, hits mostly activators; actives 2.4% (n = 320,000); AID 485313; further: % of control where 0% means no effect; nearly all actives have a fitted effect of over 60% in size
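Quantitative HTS used a cell-based reporter: Huh7 cells stably bearing the NPC1 promoter upstream of luciferase were treated with compounds for 24 h, and promoter activation was read as luminescence.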
SMN2 splice up: increases expression of the SMN2 splice variant; HEK293 SMN2-luciferase splicing reporter, luminescence, 30-36 h; Potency, µM (doses to about 46.1 µM), without a hit: at the top dose activity change, positive = activation, usual class: activators; actives 2.8% (n = 210,000); AID 1458; further: % of control where 0% means no effect; nearly all actives have a fitted effect of over 55% in size
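HEK293 cells carry an SMN2 […]–luciferase reporter in which exon 7 inclusion puts luciferase in frame. Cells were plated 10-12 h before compound addition, then incubated 30-36 h at 37C. ONE-Glo luminescence was read; sodium butyrate at 4.5 mM final served as control.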
ELG1 genotox: inducers of genotoxicity in HEK293T ELG1-luciferase cells | HEK293T ELG1-luciferase reporter, luminescence, 16 h | Potency, µM (doses to about 46 µM), for the others: at the top dose activity change, positive = activation, actives largely listed as activators | actives 1.3% (n = 330,000) | AID 504466; further: % of control where 0% means no effect; nearly all actives have a fitted effect of over 60% in size
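Screening used a luciferase reporter fused to human ELG1 in HEK293T cells. Luminescence was read on a CCD plate imager after 16 hr exposure and 30 min ONE-Glo incubation.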
Starred values were filed as active, the others as inactive; [ ] = remark or other dose. The call rests on the fitted dose curve; in most records, active means well fitted curve in the direction sought with a large enough effect; inconclusive means small, poorly fitted or top-dose-only effect, or another doubt; inactive means no such curve, though single readings can be large; an effect the other way counts as inactive or inconclusive. Potency means the concentration at half of the fitted maximal effect.

O=C(CSc1nn(-c2ccc(Cl)cc2)c(=S)s1)NCC1CCCO1 (stereo not given) was read as Rab9 prom act 4%, FLuc modulator -10%, ELG1 repair inh -11%, NPC1 prom act 0%, SMN2 splice up -15% and ELG1 genotox -5%.
For CC(C)(C)OC(=O)N1Cc2ccccc2C[C@H]1C(=O)NCC(=O)Nc1ccc2c(c1)OCCO2 the results were Rab9 prom act 0%, FLuc modulator 21µM*, ELG1 repair inh inconclusive, NPC1 prom act 1% and ELG1 genotox inconclusive.
`O=C(CSc1ncn[nH]1)NCCC(c1ccccc1)c1ccccc1` gave Rab9 prom act 5%, FLuc modulator 0%, ELG1 repair inh -6%, NPC1 prom act -4%, SMN2 splice up -2% and ELG1 genotox -5%.
COc1ccccc1-n1c(SCC(=O)Nc2ccc(Br)cc2)nc(O)cc1=O was read as Rab9 prom act 0%, FLuc modulator 0%, ELG1 repair inh 7%, NPC1 prom act 1% and ELG1 genotox 0%.
`CC(C)CN1C(=O)c2ccc(C(=O)Nc3ccc(OCC(=O)O)cc3)cc2C1=O` gave Rab9 prom act -4%, FLuc modulator 6.7µM*, ELG1 repair inh 11%, NPC1 prom act -3% and ELG1 genotox -1%.
Screening CN(CCCN1CCCCC1)C(=O)CCc1nnc(C2CCCCC2)o1 returned Rab9 prom act 0%, FLuc modulator -1%, ELG1 repair inh 1%, NPC1 prom act -2% and ELG1 genotox 3%.
`CCOC(=O)N1CCN(C(=O)c2sc3nc(-c4ccc(F)cc4)cn3c2C)CC1` gave Rab9 prom act -7%, FLuc modulator -1%, ELG1 repair inh 21µM*, NPC1 prom act 0%, SMN2 splice up -22% and ELG1 genotox -2%.
`CCOc1ccc(-n2c(SCC(=O)Nc3ccc(F)cc3)nc3c([nH]c4ccccc43)c2=O)cc1` gave FLuc modulator 4%.
Screening Cc1cc(C(=O)CSc2ncccn2)c(C)n1-c1cccc(F)c1 returned Rab9 prom act 1.4µM*, FLuc modulator 2.4µM*, ELG1 repair inh inconclusive, NPC1 prom act 3.5µM*, SMN2 splice up inconclusive and ELG1 genotox 10µM*.
Screening Cc1cccc(CNc2cc(-c3ccc(C(=O)N(C)C)cc3)ncn2)c1 returned SMN2 splice up -13%.
For CC(C)c1ccc(NC(=O)c2cccc(Br)c2)cc1 the results were Rab9 prom act 0.71µM*, FLuc modulator 3µM*, ELG1 repair inh inconclusive, NPC1 prom act 1.4µM*, SMN2 splice up 14µM* and ELG1 genotox 21µM*.
COc1ccc(/C=C(/NC(=O)c2ccccc2)c2nc3ccccc3[nH]2)cc1OC was read as Rab9 prom act -8%, FLuc modulator -18%, ELG1 repair inh -13%, NPC1 prom act 5%, SMN2 splice up 8% and ELG1 genotox -4%.
Screening Cc1ccc(C)n1-c1ccc(N2CCOCC2)nc1 returned Rab9 prom act -14%, FLuc modulator 3%, ELG1 repair inh -10%, NPC1 prom act 4%, SMN2 splice up 14µM* and ELG1 genotox inconclusive.
Cc1sc2nc(SCC(N)=O)n(-c3ccccc3)c(=O)c2c1C was read as Rab9 prom act -5%, FLuc modulator -8%, ELG1 repair inh -12%, NPC1 prom act 0%, SMN2 splice up 9% and ELG1 genotox 8%.
Cc1cccc(N2CCN(C(=O)CN3C(=O)C4CC=CCC4C3=O)CC2)c1C (stereo not given) was read as Rab9 prom act 3.2µM*, FLuc modulator 17µM*, ELG1 repair inh inconclusive, NPC1 prom act inconclusive, SMN2 splice up 1% and ELG1 genotox 10%.
N/C(=N\OC(=O)CCCc1ccccc1)c1ccccc1Cl was read as Rab9 prom act 2%, FLuc modulator 6.7µM*, ELG1 repair inh -4%, NPC1 prom act 2% and ELG1 genotox inconclusive.
Screening O=C(c1cnc(N2CCN(c3ccccn3)CC2)c2ccccc12)N1CCN(c2cccc(Cl)c2)CC1 returned Rab9 prom act -26%, FLuc modulator -8%, ELG1 repair inh 4.6µM*, NPC1 prom act -27%, SMN2 splice up -81% and ELG1 genotox -20%.
`FC(F)c1nc2ccccc2[nH]1` gave Rab9 prom act -3%, FLuc modulator -17%, ELG1 repair inh -2%, NPC1 prom act 1% and ELG1 genotox 1%.
Screening Cc1ccc(C2C(C#N)=C(N)OC3=C2C(=O)CC(C)(C)C3)s1 (stereo not given) returned Rab9 prom act -1%, FLuc modulator 2%, ELG1 repair inh 18%, NPC1 prom act 0% and ELG1 genotox 3%.
Screening COc1cccc(-c2cc(C(=O)NCC3CCCO3)c3cc(C)cc(C)c3n2)c1 (stereo not given) returned Rab9 prom act 16%, FLuc modulator 1.9µM*, ELG1 repair inh 12%, NPC1 prom act -4% and ELG1 genotox 15%.
`CC1CCN(c2nc3ccc(C(=O)NCc4ccccc4Cl)cc3s2)CC1` gave FLuc modulator 6.7µM* and SMN2 splice up -10%.
Cc1ccc(NC(=O)N2CCC(c3ccccc3)C2)cc1C (stereo not given) was read as Rab9 prom act 0.79µM*, FLuc modulator 4.8µM*, ELG1 repair inh inconclusive, NPC1 prom act 1.4µM*, SMN2 splice up 13µM* and ELG1 genotox inconclusive.
CN(C)S(=O)(=O)c1cccc(NC(=O)COC(=O)/C=C/c2ccc3c(c2)OCO3)c1 was read as Rab9 prom act 5%, FLuc modulator 12µM*, ELG1 repair inh -10%, NPC1 prom act -1%, SMN2 splice up 6% and ELG1 genotox 10%.
For CC(C)(C)CC(=O)Nc1ccc(S(=O)(=O)NC2=NCCCCC2)cc1 the results were ELG1 repair inh -7% and ELG1 genotox 2%.
`N#C/C(=N/Nc1ccc(OC(F)(F)F)cc1)C(N)=S` gave Rab9 prom act -36%, FLuc modulator 11µM*, ELG1 repair inh inconclusive, NPC1 prom act -25% and ELG1 genotox -3%.
COc1cc(-c2csc(C)n2)ccc1O was read as Rab9 prom act 0%, FLuc modulator -3%[2.3 µM], ELG1 repair inh 14%, NPC1 prom act 2%, SMN2 splice up 24% and ELG1 genotox 0%.
C/C(=N\NC(=O)c1cc2ccccc2cc1O)c1ccc(C)o1 was read as Rab9 prom act inconclusive, FLuc modulator 9.5µM*, ELG1 repair inh inconclusive, NPC1 prom act 27% and ELG1 genotox 0%.
